The structures appear in SMILES notation.

The target in test [1] is Calcium/calmodulin-dependent protein kinase type II subunit beta (Homo sapiens) (UniProt Q13554). The settings on record: at 1 µM.
The target is the same in test [2]. The settings on record: at 10 µM.
For test [3], the target named is Calcium/calmodulin-dependent protein kinase type II subunit delta (Homo sapiens) (UniProt Q13557). The settings on record: at 1 µM.
Test [4] concerns the target T1, Myotonin-protein kinase (Homo sapiens) (UniProt Q09013).
T1 sequence (whole entry): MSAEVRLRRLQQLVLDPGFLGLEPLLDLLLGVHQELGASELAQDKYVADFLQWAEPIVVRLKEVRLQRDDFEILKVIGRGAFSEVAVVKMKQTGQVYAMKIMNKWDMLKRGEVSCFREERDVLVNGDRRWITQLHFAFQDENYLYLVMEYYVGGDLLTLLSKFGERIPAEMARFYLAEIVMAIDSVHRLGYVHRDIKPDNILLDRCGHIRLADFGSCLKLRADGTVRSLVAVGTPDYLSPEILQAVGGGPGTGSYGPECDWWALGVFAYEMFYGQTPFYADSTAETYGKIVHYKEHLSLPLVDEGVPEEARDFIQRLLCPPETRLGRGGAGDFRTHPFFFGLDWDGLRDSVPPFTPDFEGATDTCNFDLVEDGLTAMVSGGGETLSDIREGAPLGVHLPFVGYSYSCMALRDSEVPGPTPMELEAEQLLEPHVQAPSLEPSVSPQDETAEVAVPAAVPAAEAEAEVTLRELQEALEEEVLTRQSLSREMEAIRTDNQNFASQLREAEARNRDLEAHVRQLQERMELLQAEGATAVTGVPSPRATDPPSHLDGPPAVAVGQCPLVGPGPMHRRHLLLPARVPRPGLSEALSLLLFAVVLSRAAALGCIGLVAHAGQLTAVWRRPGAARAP
The settings on record: at 1 µM.

The target in test [5] is T1, Myotonin-protein kinase (Homo sapiens). Particulars: at 10 µM.
Test [6] addresses T2, Serine/threonine-protein kinase 17A (Homo sapiens) (UniProt Q9UEE5).
T2 sequence (whole entry): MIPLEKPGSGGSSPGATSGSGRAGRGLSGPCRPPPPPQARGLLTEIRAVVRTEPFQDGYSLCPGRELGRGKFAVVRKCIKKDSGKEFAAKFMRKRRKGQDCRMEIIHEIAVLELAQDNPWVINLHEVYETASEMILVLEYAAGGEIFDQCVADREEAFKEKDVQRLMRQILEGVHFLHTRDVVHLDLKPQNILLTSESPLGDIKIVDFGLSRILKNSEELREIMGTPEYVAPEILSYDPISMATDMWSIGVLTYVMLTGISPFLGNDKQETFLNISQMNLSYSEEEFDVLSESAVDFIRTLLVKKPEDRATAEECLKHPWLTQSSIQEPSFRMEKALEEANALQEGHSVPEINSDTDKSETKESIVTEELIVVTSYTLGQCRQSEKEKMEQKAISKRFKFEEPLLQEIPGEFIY
Particulars: at 1 µM.

Test [7] addresses Death-associated protein kinase 1 (Homo sapiens) (UniProt P53355). The settings on record: at 10 µM.
In test [8] the target is T3, Discoidin domain-containing receptor 2 (Homo sapiens) (UniProt Q16832).
T3 sequence (whole entry): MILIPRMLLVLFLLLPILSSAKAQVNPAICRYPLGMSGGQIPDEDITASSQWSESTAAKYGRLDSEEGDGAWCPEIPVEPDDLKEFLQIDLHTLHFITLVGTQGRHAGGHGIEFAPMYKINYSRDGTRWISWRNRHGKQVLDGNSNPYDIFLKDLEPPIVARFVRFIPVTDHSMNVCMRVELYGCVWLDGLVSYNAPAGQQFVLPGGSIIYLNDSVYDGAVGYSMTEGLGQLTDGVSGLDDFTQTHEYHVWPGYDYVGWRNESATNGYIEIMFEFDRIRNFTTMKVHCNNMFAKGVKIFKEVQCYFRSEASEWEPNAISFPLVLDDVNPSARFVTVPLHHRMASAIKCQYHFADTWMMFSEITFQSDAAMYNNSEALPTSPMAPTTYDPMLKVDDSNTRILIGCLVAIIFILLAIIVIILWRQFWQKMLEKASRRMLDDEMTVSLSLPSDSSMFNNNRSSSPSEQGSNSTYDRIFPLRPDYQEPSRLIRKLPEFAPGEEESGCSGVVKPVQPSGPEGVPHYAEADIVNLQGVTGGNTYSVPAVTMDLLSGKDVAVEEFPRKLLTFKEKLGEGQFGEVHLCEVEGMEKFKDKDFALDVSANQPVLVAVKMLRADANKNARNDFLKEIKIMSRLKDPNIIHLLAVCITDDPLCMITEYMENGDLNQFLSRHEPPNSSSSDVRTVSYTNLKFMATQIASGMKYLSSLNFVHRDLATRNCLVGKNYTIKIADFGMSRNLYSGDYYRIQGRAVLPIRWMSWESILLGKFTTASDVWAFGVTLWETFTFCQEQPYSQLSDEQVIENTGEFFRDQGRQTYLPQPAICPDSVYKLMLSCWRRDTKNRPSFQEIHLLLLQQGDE
The settings on record: at 1 µM.

Test [9] deals with T3, Discoidin domain-containing receptor 2 (Homo sapiens). Particulars: at 10 µM.
Test [10] addresses Calcium/calmodulin-dependent protein kinase type II subunit gamma (Homo sapiens) (UniProt Q13555). Particulars: at 10 µM.
For test [11], the target named is Calcium/calmodulin-dependent protein kinase type II subunit delta (Homo sapiens) (UniProt Q13557). Particulars: at 10 µM.
Test [12] deals with T4, Calcium/calmodulin-dependent protein kinase type IV (Homo sapiens) (UniProt Q16566).
T4 sequence (whole entry): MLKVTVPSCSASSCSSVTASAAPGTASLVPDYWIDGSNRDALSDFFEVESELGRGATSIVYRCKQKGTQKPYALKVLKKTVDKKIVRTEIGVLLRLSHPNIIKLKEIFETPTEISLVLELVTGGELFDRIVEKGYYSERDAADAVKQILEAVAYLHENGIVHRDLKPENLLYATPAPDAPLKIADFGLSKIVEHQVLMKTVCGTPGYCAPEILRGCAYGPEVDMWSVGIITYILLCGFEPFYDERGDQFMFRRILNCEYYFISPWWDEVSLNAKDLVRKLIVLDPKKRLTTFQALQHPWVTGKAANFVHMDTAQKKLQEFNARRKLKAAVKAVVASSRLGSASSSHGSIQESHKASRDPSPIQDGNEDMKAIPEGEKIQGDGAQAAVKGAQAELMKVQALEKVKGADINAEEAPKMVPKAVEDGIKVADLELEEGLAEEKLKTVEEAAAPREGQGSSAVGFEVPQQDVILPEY
The settings on record: at 1 µM.

For test [13], the target named is T4, Calcium/calmodulin-dependent protein kinase type IV (Homo sapiens). The settings on record: at 10 µM.
Test [14] concerns the target Calcium/calmodulin-dependent protein kinase type 1 (Homo sapiens) (UniProt Q14012). Particulars: at 10 µM.
Test [15] addresses Calcium/calmodulin-dependent protein kinase type II subunit gamma (Homo sapiens) (UniProt Q13555). The settings on record: at 1 µM.
Test [16] deals with T5, Serine/threonine-protein kinase DCLK2 (Homo sapiens) (UniProt Q8N568).
T5 sequence (whole entry): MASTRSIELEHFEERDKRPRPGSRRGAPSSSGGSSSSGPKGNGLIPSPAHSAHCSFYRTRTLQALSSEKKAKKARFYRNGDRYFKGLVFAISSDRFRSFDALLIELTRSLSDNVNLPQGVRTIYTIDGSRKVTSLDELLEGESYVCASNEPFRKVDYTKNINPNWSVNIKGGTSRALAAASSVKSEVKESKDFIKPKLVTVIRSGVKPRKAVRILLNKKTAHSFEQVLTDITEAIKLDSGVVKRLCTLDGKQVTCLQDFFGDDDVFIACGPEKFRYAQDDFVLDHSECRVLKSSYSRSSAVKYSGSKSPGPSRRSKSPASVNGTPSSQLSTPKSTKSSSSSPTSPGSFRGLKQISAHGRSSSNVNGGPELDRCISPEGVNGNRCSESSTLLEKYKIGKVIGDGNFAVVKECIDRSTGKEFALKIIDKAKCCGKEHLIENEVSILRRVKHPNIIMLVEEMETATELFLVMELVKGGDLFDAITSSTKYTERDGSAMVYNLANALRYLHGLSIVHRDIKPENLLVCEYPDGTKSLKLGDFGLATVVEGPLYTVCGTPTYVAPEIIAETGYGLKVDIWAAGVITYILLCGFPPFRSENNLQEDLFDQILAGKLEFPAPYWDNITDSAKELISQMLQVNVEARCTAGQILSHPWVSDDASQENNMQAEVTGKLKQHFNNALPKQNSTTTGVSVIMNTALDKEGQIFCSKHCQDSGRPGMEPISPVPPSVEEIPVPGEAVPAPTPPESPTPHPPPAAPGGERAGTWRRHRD
Particulars: at 1 µM.

Test [17] has as its target T5, Serine/threonine-protein kinase DCLK2 (Homo sapiens). The settings on record: at 10 µM.
Test [18] has as its target Death-associated protein kinase 2 (Homo sapiens) (UniProt Q9UIK4). The settings on record: at 1 µM.
For test [19] the target is unchanged. Particulars: at 10 µM.

Sequence of Calcium/calmodulin-dependent protein kinase type II subunit gamma (Homo sapiens) (Q13555 whole entry): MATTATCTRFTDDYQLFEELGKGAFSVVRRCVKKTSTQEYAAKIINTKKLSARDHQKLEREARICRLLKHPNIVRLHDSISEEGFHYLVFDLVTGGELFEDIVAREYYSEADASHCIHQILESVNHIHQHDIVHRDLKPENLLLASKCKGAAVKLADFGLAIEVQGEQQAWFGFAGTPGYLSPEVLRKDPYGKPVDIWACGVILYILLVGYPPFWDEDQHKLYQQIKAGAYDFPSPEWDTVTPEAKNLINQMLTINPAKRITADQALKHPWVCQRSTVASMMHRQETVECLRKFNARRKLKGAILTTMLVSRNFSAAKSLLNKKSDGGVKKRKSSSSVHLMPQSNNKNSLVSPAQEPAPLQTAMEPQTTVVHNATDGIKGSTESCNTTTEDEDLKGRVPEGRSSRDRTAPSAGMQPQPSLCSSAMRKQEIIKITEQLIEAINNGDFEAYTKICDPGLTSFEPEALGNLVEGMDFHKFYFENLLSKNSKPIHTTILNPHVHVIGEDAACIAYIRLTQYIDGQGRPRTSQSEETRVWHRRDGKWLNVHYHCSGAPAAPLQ
Sequence of Calcium/calmodulin-dependent protein kinase type II subunit delta (Homo sapiens) (Q13557 whole entry): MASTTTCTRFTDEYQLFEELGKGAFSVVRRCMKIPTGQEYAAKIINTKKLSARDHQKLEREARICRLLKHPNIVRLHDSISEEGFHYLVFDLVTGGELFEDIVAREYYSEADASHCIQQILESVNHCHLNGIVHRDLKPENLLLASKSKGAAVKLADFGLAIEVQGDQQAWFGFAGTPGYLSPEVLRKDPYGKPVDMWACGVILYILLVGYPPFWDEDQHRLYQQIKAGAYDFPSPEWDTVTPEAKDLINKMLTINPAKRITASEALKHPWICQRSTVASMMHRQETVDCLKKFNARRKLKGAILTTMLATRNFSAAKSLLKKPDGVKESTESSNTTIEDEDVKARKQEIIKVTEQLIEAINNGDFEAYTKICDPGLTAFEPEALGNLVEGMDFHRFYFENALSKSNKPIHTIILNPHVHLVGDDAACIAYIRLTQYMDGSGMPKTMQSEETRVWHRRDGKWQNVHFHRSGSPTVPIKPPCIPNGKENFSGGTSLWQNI
Sequence of Calcium/calmodulin-dependent protein kinase type 1 (Homo sapiens) (Q14012 whole entry, looked up): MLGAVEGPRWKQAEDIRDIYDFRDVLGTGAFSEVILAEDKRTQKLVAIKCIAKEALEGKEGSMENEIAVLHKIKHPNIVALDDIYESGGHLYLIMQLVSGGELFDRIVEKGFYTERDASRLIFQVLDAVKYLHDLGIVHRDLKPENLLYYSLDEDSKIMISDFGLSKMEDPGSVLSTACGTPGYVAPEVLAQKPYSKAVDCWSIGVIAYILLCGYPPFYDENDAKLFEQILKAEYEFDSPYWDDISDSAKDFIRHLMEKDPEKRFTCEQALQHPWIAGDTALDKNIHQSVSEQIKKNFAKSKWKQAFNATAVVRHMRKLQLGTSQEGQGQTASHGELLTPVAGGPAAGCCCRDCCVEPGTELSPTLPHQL
Sequence of Death-associated protein kinase 2 (Homo sapiens) (Q9UIK4 whole entry, looked up): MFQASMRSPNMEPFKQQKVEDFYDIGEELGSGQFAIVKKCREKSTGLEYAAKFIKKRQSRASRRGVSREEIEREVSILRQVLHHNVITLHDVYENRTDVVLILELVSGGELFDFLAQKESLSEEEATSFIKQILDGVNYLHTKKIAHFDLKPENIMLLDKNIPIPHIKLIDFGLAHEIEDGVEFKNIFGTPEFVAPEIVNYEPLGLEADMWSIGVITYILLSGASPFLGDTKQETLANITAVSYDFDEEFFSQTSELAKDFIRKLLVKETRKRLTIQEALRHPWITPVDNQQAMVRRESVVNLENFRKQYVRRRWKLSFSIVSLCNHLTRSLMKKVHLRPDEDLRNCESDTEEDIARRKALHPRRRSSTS
Sequence of Death-associated protein kinase 1 (Homo sapiens) (P53355 whole entry, looked up, the tested form may be a part): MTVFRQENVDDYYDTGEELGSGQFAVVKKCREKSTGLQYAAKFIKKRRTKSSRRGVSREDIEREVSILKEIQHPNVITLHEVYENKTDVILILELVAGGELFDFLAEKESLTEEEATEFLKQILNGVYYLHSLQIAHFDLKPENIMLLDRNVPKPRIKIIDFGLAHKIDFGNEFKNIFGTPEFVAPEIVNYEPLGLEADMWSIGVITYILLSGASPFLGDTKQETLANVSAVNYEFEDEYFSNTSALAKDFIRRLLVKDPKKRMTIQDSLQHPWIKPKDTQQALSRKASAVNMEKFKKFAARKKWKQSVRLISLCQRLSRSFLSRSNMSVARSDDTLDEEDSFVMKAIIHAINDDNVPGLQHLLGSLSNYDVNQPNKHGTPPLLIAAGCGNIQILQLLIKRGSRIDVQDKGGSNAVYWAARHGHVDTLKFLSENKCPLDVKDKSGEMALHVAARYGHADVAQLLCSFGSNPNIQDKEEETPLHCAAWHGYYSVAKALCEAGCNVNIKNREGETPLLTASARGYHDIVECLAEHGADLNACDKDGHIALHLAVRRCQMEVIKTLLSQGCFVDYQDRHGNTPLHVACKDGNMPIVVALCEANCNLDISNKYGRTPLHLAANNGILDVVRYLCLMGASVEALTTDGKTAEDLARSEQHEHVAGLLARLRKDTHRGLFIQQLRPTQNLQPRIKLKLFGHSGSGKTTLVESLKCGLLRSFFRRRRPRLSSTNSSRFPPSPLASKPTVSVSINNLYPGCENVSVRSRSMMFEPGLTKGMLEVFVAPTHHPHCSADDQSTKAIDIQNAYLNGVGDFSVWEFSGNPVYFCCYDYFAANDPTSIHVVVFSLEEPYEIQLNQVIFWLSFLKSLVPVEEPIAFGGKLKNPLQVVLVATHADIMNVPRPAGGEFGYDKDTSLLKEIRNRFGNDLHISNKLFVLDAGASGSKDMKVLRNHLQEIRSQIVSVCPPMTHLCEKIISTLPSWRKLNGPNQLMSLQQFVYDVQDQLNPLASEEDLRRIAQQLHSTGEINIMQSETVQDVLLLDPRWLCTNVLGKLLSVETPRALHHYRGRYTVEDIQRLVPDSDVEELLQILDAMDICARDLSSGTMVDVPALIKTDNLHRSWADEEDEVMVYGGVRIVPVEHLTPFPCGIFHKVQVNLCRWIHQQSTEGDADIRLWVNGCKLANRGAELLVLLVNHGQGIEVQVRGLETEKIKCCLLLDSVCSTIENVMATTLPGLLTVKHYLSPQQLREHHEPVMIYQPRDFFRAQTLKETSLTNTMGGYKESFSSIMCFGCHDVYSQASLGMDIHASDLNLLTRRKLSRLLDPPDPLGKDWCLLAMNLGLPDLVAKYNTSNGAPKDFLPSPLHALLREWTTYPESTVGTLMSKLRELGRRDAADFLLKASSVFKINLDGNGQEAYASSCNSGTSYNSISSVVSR
Sequence of Calcium/calmodulin-dependent protein kinase type II subunit beta (Homo sapiens) (Q13554 whole entry): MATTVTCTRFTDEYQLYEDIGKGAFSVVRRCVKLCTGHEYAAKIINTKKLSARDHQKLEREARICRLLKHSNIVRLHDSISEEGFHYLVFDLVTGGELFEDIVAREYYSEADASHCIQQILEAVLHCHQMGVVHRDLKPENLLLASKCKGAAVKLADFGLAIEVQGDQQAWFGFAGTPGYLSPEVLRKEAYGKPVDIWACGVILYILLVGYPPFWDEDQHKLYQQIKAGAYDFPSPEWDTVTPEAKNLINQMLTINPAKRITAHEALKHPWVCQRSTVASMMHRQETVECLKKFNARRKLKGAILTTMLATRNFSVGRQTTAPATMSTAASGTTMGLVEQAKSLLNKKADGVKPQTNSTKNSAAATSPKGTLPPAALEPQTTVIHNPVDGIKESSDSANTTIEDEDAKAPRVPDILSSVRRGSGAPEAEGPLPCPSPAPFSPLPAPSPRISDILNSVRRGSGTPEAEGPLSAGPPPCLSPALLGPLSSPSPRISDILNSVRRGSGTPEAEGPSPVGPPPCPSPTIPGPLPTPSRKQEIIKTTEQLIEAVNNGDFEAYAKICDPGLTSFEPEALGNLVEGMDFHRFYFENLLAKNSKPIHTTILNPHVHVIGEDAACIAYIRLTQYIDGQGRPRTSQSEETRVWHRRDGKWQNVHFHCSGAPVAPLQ

In the case of `CN([C@@H](Cc1ccc(OS(=O)(=O)c2cccc3cnccc23)cc1)C(=O)N1CCN(c2ccccc2)CC1)S(=O)(=O)c1cccc2cnccc12`, the residual activity in test [1] came out at 100%; in test [2], 78%; in test [3], 99%; in test [4] it was 135%; in test [5], 115%; in test [6] it was 117%.

On to `Fc1ccc(-c2nc3n(c2-c2ccncc2)CCS3)cc1`, for which the residual activity in test [1] was 100%; in test [2], 95%; in test [7] it was 93%; in test [8], 83%; in test [9] it was 35%; in [4] it was 87%. Also, the residual activity in test [5] was 96%.

With `O=C(Nc1nc2ccccc2n1CCN1CCOCC1)c1cccc([N+](=O)[O-])c1`, the residual activity in test [1] worked out at 83%; in test [2], 83%; in test [10] it was 76%; in test [3], 103%; in test [11] it was 85%; in test [12], 115%. Further, the residual activity in test [13] turned out to be 53%; in [7], 73%; in test [8], 110%; in [9], 112%; in test [6], 104%.

In the case of `CN(C)S(=O)(=O)c1ccc2c(c1)/C(=C/c1cc3c([nH]1)CCCC3)C(=O)N2`, the residual activity was determined as 94% in [14]; 71% in [1]; 59% in [2]; 17% in test [15]; 12% in test [10]; 18% in test [3]. For the same compound, the residual activity in [11] was 13%; in [12], 89%; in [13] it was 98%; in test [7] it was 99%; in [16], 55%; in test [17] it was 55%. Also, the residual activity in test [4] is 113%; in test [5], 92%; in test [6] it was 70%.

As for `CCOc1nc(NC(=O)Cc2cc(OC)ccc2OC)cc(N)c1C#N`, the results for the residual activity in [14] and in test [16] were 78% and 138%, respectively.

Consider `CCCC(=O)Oc1ccc2[nH]c(C(=O)c3cc4ccccc4[nH]3)cc2c1`, for which the residual activity is 89% in [14]; 86% in test [1]; 85% in test [2]; 99% in test [15]; 102% in test [10]; 83% in test [11]. Also, the residual activity in [13] is 53%; in test [7], 68%; in test [18], 95%; in test [19], 104%; in test [16] it was 82%; in test [17], 93%. In addition, the figures for the residual activity in test [9], in test [4] and in test [5] were 101%, 132% and 133%, respectively.

As to `COc1ccc(CNC(=O)Nc2ncc([N+](=O)[O-])s2)cc1`, the residual activity came out at 72% in test [14]; 102% in test [18]; 104% in test [19]; 100% in test [4]; 80% in test [5].

`O=C1Nc2ccccc2/C1=C\c1c(Cl)[nH]c2ccccc12`: the residual activity in test [14] came out at 51%; in test [2], 25%; in [10], 39%; in test [3], 87%; in test [11] it was 34%; in test [7] it was 83%. Also, the residual activity is 119% in [4] and 83% in test [6].

For `CCOC(=O)c1c(C)[nH]c(/C=C2\C(=O)Nc3ccccc32)c1C`, the residual activity in test [14] came out at 77%; in test [1], 98%; in [2] it was 93%; in test [15], 77%; in test [10], 48%; in [3], 79%. In addition, the residual activity worked out at 59% in test [11], 99% in test [7] and 86% in test [6].

Regarding `O=c1cc(N2CCOCC2)oc2c(-c3ccccc3)cccc12`, the residual activity in test [14] worked out at 55%; in test [2] it was 79%; in test [17], 76%; in [4] it was 134%; in [5], 130%.

On to `Cc1cc(C)c(/C=C2\C(=O)Nc3ccccc32)[nH]1`, for which the residual activity was 32% in test [15]; -1% in test [10]; 38% in [3]; 9% in test [11]; 104% in test [12]; 60% in test [13]. The residual activity in test [6] was 26%.

Turning to `O=C1NC(=O)C(c2c[nH]c3ccccc23)=C1c1c[nH]c2ccccc12`, the residual activity in test [14] was found to be 57%; in [1] it was 68%; in test [2], 13%; in test [15], 40%; in test [10], 4%; in test [3], 28%. The residual activity in [11] is 4%; in [12], 100%; in test [13], 54%; in test [19] it was 58%; in test [6] it was 67%.
